A short description of assay [1]: qHTS assay to test for compound auto fluorescence at 535 nm (green) in HEK293 cells (AID 720680).
Assay [2] can be described thus: qHTS assay to test for compound auto fluorescence at 460 nm (blue) in HEK293 cell free culture (AID 720681). In short, it runs like this:
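Test compounds were pinned into cell-free culture medium (DMEM with 10% FBS) and fluorescence was read directly at Ex/Em 405/460 nm. Signals were expressed as fluorescence equivalents of triamterene, with DMSO vehicle as control.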

Assay [3] is described as follows: qHTS assay to test for compound auto fluorescence at 535 nm (green) in HEK293 cell free culture (AID 720682). In outline: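 No cells present: wells hold DMEM supplemented with 10% FBS, into which compound or vehicle is pinned. Green emission is then recorded (485 nm excitation, 535 nm emission) and scaled to fluorescein.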
The nature of assay [4]: qHTS assay to test for compound auto fluorescence at 590 nm (red) in HepG2 cell free culture (AID 720684). In short, it runs like this: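 Readout: intrinsic compound fluorescence at 590 nm emission after 540 nm excitation, scaled to Rose Bengal sodium. Matrix was cell-free MEM with 10% FBS; DMSO vehicle wells served as control.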
Assay [5] in a line: qHTS assay to test for compound auto fluorescence at 460 nm (blue) in HepG2 cell free culture (AID 720685). In short, it runs like this: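 Cell-free plates of MEM plus 10% FBS received 23 nL compound or DMSO vehicle; blue-channel (405/460 nm) intensity scored against triamterene as reference fluorophore.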
A short description of assay [6]: qHTS assay to test for compound auto fluorescence at 535 nm (green) in HepG2 cell free culture (AID 720686).
Assay [7] addresses Glucocorticoid receptor (Homo sapiens) (UniProt P04150). As to the kind of experiment: qHTS assay to identify small molecule agonists of the glucocorticoid receptor (GR) signaling pathway (AID 720691; active = well fitted activation curve with a large enough effect in the signal ratio in the repeat runs, not every such curve was filed as active; inconclusive = weak or mixed curves, or effect the other way; inactive = no such curve, though single readings can be large or run the other way; the % refers to the signal ratio; note: potency is the fitted concentration of half-maximal effect). Particulars: GR-bla HeLa, beta-lactamase reporter ratio, 18 h; activation: at 62.4 µM (top of the series). In short, it runs like this: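 HeLa GR-bla reporter line; cells pre-incubated 4 h, compound in DMSO 18 h at 37 C; LiveBLAzer B/G FRET substrate 2 h RT; fluorescence intensity read-out.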

Assay [8] is described as follows: qHTS assay to identify small molecule antagonists of the glucocorticoid receptor (GR) signaling pathway - cell viability counter screen (AID 720693). Note: nearly all actives have a fitted effect of over 55% in size. Note: potency is the fitted concentration of half-maximal effect.
Assay [9] can be described thus: qHTS assay for identifying genotoxic compounds that show differential cytotoxicity against isogenic chicken DT40 cell lines with known DNA damage response pathways - wild type cell line (AID 743012). Note: nearly all actives have a fitted effect of over 60% in size. Note: potency is the fitted concentration of half-maximal effect. In short, it runs like this:
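CellTiter-Glo luminescence readout of viability in wild type DT40 cells after 40 h compound exposure at 37 C/5% CO2; 300 cells/well; reagent incubated 30 min at room temperature before reading.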

A short description of assay [10]: qHTS assay for identifying genotoxic compounds that show differential cytotoxicity against isogenic chicken DT40 cell lines with known DNA damage response pathways - Rad54/Ku70 mutant cell line (AID 743015). Note: nearly all actives have a fitted effect of over 60% in size. Note: potency is the fitted concentration of half-maximal effect.
Assay [11] can be described thus: qHTS assay to identify small molecule antagonists of the androgen receptor (AR) signaling pathway - cell viability counter screen (AID 743033; note: nearly all actives have a fitted effect of over 45% in size; note: potency is the fitted concentration of half-maximal effect).
For assay [12], the target named is Androgen receptor (Homo sapiens) (UniProt P10275). As to the kind of experiment: qHTS assay to identify small molecule antagonists of the androgen receptor (AR) signaling pathway (AID 743035; active = well fitted inhibition curve with a large enough effect in the signal ratio in the repeat runs, not every such curve was filed as active; inconclusive = weak or mixed curves, or effect the other way; inactive = no such curve, though single readings can be large or run the other way; the % refers to the signal ratio; note: potency is the fitted concentration of half-maximal effect). In outline:
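AR-bla HEK293 reporter cells; 4 h settle at 37C/5% CO2; compound + R1881 agonist, 16 h at 37C; LiveBLAzer B/G FRET substrate 2 h RT; fluorescence intensity read. qHTS format.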

For assay [13] the target is unchanged. In words: qHTS assay to identify small molecule agonists of the androgen receptor (AR) signaling pathway using the MDA cell line (AID 743040; note: nearly all actives have a fitted effect of over 20% in size; note: potency is the fitted concentration of half-maximal effect). In short, it runs like this:
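Agonist activity is measured as luciferase luminescence in human MDA-kb2 cells whose MMTV reporter responds to both AR and GR. Compounds in DMSO incubate 16 h at 37C, 0% CO2, and ONE-Glo is read after 30 min.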

Assay [14] in a line: qHTS assay to identify small molecule antagonists of the androgen receptor (AR) signaling pathway using the MDA cell line - cell viability counter screen (AID 743041; note: nearly all actives have a fitted effect of over 45% in size; note: potency is the fitted concentration of half-maximal effect). In short, it runs like this: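 qHTS viability read-out; MDA-kb2 AR-luc; R1881-stimulated; 16 h exposure at 37C, 0% CO2; CellTiter-Fluor, 30 min; fluorescence intensity.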
Assay [15] concerns the target Androgen receptor (Homo sapiens) (UniProt P10275). As to the kind of experiment: qHTS assay to identify small molecule antagonists of the androgen receptor (AR) signaling pathway using the MDA cell line (AID 743042; note: nearly all actives have a fitted effect of over 55% in size). In outline:
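MDA-kb2 cells (human breast carcinoma, stably carrying an MMTV-luciferase reporter responsive to AR and GR) were plated at 3,000 cells/well and preincubated 5 hr at 37C, then given compound plus R1881 agonist for 16 h. ONE-Glo luminescence was read.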

Assay [16] in a line: qHTS assay to test for compound auto fluorescence at 590 nm (red) in HEK293 cell free culture (AID 720683). In short, it runs like this: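 Tox21 10K library compounds were pinned into cell-free DMEM with 10% FBS and fluorescence was read at excitation 540 nm. Activity is expressed as Rose Bengal sodium equivalency.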
A short description of assay [17]: qHTS assay to test for compound auto fluorescence at 460 nm (blue) in HepG2 cells (AID 720687). In short, it runs like this: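 Cells (2,000/well in MEM with 10% FBS) attached overnight at 37 C, then were exposed to compound or DMSO for 1 hr at 37 C, 5% CO2. Fluorescence read at Ex/Em 405/460 nm, expressed as triamterene-equivalent signal.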
Assay [18] deals with Glucocorticoid receptor (Homo sapiens) (UniProt P04150). In words: qHTS assay to identify small molecule antagonists of the glucocorticoid receptor (GR) signaling pathway (AID 720692; active = well fitted inhibition curve with a large enough effect in the signal ratio in the repeat runs, not every such curve was filed as active; inconclusive = weak or mixed curves, or effect the other way; inactive = no such curve, though single readings can be large or run the other way; the % refers to the signal ratio). In short, it runs like this:
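Read-out: beta-lactamase FRET substrate fluorescence, 2 h at room temperature, in HeLa cells stably carrying a GRE-driven bla reporter. Compounds were co-incubated with 5 nM dexamethasone agonist (final) for 18 h at 37 C.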

Assay [19] is described as follows: qHTS assay for identifying genotoxic compounds that show differential cytotoxicity against isogenic chicken DT40 cell lines with known DNA damage response pathways - Rev3 mutant cell line (AID 743014). Note: nearly all actives have a fitted effect of over 55% in size. Note: potency is the fitted concentration of half-maximal effect.

“And” between values parts separate entries of the source, which are not always exact repeats. Equal entries are not always repeated. The source made the active and inactive calls. Unless noted, calls come from the whole dose curve; as a rule, active = well fitted curve in the direction sought with a large enough effect in the repeat runs; inconclusive = weak or mixed curves; inactive = no such curve, though single readings can be large; an effect the other way counts as inactive or inconclusive.

Sequence of Androgen receptor (Homo sapiens) (P10275 whole entry, looked up): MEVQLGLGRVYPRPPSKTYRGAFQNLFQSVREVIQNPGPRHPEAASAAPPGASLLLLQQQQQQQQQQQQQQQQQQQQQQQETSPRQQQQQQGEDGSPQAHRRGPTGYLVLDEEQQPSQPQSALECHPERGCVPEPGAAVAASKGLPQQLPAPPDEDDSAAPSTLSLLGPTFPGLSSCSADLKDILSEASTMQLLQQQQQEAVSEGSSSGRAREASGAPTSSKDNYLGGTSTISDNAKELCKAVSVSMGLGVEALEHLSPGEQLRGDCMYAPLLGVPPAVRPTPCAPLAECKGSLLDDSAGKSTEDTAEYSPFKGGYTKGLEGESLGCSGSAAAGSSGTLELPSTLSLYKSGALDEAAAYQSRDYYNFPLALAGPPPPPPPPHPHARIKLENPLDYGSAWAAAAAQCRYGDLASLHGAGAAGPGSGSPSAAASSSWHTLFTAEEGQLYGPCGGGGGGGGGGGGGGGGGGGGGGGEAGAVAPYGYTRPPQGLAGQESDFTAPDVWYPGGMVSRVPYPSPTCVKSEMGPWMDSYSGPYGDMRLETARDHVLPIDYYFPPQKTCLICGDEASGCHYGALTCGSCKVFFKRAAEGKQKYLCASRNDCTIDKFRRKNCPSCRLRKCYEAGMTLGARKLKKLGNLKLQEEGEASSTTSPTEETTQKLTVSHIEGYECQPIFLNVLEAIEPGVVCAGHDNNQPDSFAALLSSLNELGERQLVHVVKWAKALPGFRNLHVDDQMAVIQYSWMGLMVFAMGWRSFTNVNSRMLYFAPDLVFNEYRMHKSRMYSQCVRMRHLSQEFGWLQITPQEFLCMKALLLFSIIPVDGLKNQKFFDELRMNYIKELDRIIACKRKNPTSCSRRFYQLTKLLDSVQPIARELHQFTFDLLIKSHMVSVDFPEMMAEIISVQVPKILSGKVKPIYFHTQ
Sequence of Glucocorticoid receptor (Homo sapiens) (P04150 whole entry, looked up): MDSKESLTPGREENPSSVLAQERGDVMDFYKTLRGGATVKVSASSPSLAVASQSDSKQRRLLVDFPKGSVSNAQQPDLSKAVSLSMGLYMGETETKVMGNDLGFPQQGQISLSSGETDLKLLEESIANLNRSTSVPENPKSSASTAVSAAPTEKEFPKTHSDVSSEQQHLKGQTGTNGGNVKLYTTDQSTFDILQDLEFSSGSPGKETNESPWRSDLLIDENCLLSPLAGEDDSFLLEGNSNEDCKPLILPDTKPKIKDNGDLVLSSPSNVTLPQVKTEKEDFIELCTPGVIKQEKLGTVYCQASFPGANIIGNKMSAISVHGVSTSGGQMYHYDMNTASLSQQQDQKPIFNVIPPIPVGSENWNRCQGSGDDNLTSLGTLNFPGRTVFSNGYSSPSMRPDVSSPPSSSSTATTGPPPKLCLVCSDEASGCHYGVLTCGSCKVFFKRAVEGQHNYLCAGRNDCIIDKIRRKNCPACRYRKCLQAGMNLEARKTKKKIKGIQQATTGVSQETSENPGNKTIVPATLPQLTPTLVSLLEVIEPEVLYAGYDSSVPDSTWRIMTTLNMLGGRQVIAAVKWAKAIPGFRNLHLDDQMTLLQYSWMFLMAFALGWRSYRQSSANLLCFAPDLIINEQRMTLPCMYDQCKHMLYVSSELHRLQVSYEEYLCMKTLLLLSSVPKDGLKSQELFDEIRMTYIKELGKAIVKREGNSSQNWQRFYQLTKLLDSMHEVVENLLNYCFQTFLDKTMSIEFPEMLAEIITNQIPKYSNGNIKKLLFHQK

On to `CC[C@@H](C(=O)[C@@H](C)[C@@H](O)[C@H](C)CCc1ccc(C)c(O)c1C(=O)O)[C@H]1O[C@](CC)([C@H]2CC[C@](O)(CC)[C@H](C)O2)C[C@@H]1C`, for which the compound was classed as inactive in assay [1], in assay [3] and in assay [4]. Moreover, the Potency entry in assay [2], in [5], in [6] and in assay [15] was “inactive” in each case. Besides, the Potency was 16.9 µM [inconclusive] (active) in assay [7]; 23.9 µM (active) in assay [8]; 5.96 µM (active) in assay [9]; 6.68 µM (active) in assay [10]; 6.74 µM (active) in assay [11]; 15.1 µM (active) in [12]. Moreover, the Potency in assay [13] is 1.88 µM (active); in assay [14], 11.1 µM (active).

Take `N=C(N)n1cccn1`: the outcome in [1], in [16] and in assay [4] was inactive. In addition, the Potency entry in [2], in assay [5], in assay [6], in assay [17], in assay [7] and in [18] was “inactive” each time. Besides, the Potency result in assay [8], in assay [9], in assay [19], in assay [10], in assay [11] and in assay [14] was “inactive” each time.

In the case of `CCCCCCCC[N+](C)(C)CCCCCCCC`, the compound was called inactive in assay [1], in assay [3] and in [4]. Moreover, the Potency entry in assay [2], in [5], in [6], in assay [17] and in assay [7] was “inactive” each time. In addition, the Potency in [9] was 668 nM (active) and 531 nM (active); in assay [19], 1.19 µM (active) and 1.06 µM (active); in [10], 1.33 µM (active) and 944 nM (active); in assay [11], 16.9 µM (active) and 12 µM (active); in assay [14], 21.1 µM (active).

Regarding `CC(=O)Oc1cc(C(F)(F)F)ccc1C(=O)O`, the call in assay [1], in [3] and in [4] was inactive. Besides, the Potency entry in assay [2], in assay [5], in assay [6], in assay [17], in assay [7] and in assay [18] was “inactive” in each case. In addition, the Potency result in assay [8], in [9], in assay [10], in assay [11] and in assay [14] was “inactive” each time.

For `COc1cccc(-c2ccc(/C=C\CN3CCCCCC3)cc2Cl)c1`, the compound was called inactive in assay [1], in assay [3] and in [16]. The Potency entry in [2], in assay [6] and in [17] was “inactive” throughout. Further, the Potency is 3.05 µM (active) in assay [9], 2.16 µM (active) in [10] and 38.7 µM (active) in assay [11].

For the compound `C=N[C@@H](C(=O)N[C@@H]1C(=O)N2[C@@H]1SC(C)(C)[C@@H]2C(=O)O)c1ccccc1`, the outcome in [1], in [3] and in [16] was inactive. Also, the Potency result in assay [2], in assay [5], in [6], in [17], in assay [8] and in assay [9] was “inactive” each time. Also, the Potency result in assay [19], in assay [10], in assay [11] and in assay [14] was “inactive” each time.

On to `COC1[C@@H](O[C@@H]2O[C@H](C)[C@@H](O[C@H]3C[C@@](C)(O)[C@H](OC(=O)CC(C)C)[C@H](C)O3)[C@H](N(C)C)[C@H]2O)[C@@H](CC=O)C[C@@H](C)[C@@H](O)/C=C/C=C/C[C@@H](C)OC(=O)C[C@H]1OC(C)=O` (stereo not given in full), for which the compound was classed as inactive in assay [1], in [3] and in [4]. Further, the Potency result in [2], in [5], in assay [6], in assay [17], in [7] and in [18] was “inactive” in each case. Further, the Potency result in assay [8], in assay [10] and in [14] was “inactive” each time.

With `c1ccc2c(c1)OCC(CN1CCCCC1)O2` (stereo not given), the compound was classed as inactive in assay [1], in assay [3] and in [16]. In addition, the Potency result in assay [2], in assay [5], in assay [6], in assay [17], in assay [8] and in [9] was “inactive” each time. For the same compound, the Potency result in assay [11], in assay [12], in assay [13], in assay [14] and in assay [15] was “inactive” each time.

The record behind these values is PubChem BioAssay (Tox21).
